Laboratory results taken from PubChem BioAssay (NCATS).
Several values for one entry are separate records, joined by “and”; a condition that tells them apart may be missing. Identical values can stand only once. Inconclusive results are not listed. Values without a mark were called inactive. Activity calls are given as the source filed them. Calls follow the shape of the dose curve; as a rule, active = well fitted cell-killing curve with a large enough effect; inconclusive = small, poorly fitted or top-dose-only effect; inactive = flat fitted curve, though single readings scatter.

Assay: Cellular viability qHTS for adrenocortical cancer (ACC) cell line SW-13 (AID 1963989); also: nearly all actives have a fitted effect of over 65% in size;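 as to activity (max response): cells grown in serum-free medium with ITS supplement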
Conditions: SW-13 ACC cells viability, CellTiter-Glo, 48 h; activity (max response): hits give low values
How it was run: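 Viability was read as CellTiter-Glo luminescence after 48 h compound treatment (up to 46 uM final) of SW-13 cells grown serum-free; titration curves were fit with a four-parameter logistic model to give IC50 and efficacy.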
% is scaled to controls: 0 for no effect and ±100 for the full control effect; potency is read from the fitted curve at half-maximal effect.

SMILES | activity (max response) | Potency
c1ccc(CC2=NCCN2)cc1 | -11.9% | 
Cc1[nH]nc(C(F)(F)F)c1Cc1sc2c(c1C(=O)N1C[C@](C)(O)CO1)c(=O)n(C)c(=O)n2C(C)C | 14.8% | 
CCN(CC)C(C)CN1c2ccccc2Sc2ccccc21 (stereo not given) | 16.5% | 
CCN(CC)C(=O)N1CCN(C)CC1 | -0.284% | 
CCN(CCCOc1ccc2c(Nc3cc(CC(=O)Nc4cccc(F)c4)[nH]n3)ncnc2c1)CCOP(=O)(O)O | -30.5% | 
Nc1ccc(F)cc1NC(=O)c1ccc(CNC(=O)/C=C/c2cccnc2)cc1 |  | 11.2 µM (active)
COc1cc(C)c(/C=C/C(C)=C/C=C/C(C)=C/C(=O)O)c(C)c1C | -22.4% | 
Nc1nc(F)nc2c1ncn2C1OC(COP(=O)(O)O)C(O)C1O (stereo not given) | -0.687% | 
COc1c(C)c2c(c(O)c1C/C=C(\C)CCC(=O)O)C(=O)OC2 | -49% | 
CC(C)(C)c1[nH]cnc1/C=c1\[nH]c(=O)/c(=C/c2ccccc2)[nH]c1=O |  | 0.0398 µM (active)
O=C1c2ccccc2C(=O)C1c1ccc(Br)cc1 | 7.53% | 
CCN(CC)CCOC(=O)C1(C2CCCCC2)CCCCC1 | -12.2% | 
CC(C)C(=O)OCC(=O)[C@@]12O[C@H](C3CCCCC3)O[C@@H]1C[C@H]1[C@@H]3CCC4=CC(=O)C=C[C@]4(C)[C@H]3[C@@H](O)C[C@@]12C | -10.3% | 
CCCCCOc1ccccc1/C(=C\SC)n1ccnc1 |  | 23.1 µM (active)
COc1cc2ncnc(Nc3ccc(O)c(Br)c3)c2cc1OC |  | 3.55 µM (active)
NC(=O)c1cccc2c(NC(CN3CCC3)c3ccc(Cl)c(C(F)(F)F)c3)ncnc12 (stereo not given) |  | 14.1 µM (active)
C/C(=N\NC(=O)c1cccc(S(=O)(=O)N2CCOCC2)c1)c1cc(Cl)ccc1O |  | 8.91 µM (active)
COc1ccc(Cl)c(Nc2ncnc3cc(OCC4CCN(C)CC4)c(OC)cc23)c1 |  | 15.8 µM (active)
Cc1nc(NC(=O)N2CCC[C@H]2C(N)=O)sc1-c1csc(C(C)(C)C)n1 | -23.3% | 
COc1ccc2cc1Oc1cc3c(cc1OC)CC[N+](C)(C)[C@H]3Cc1ccc(cc1)Oc1c(OC)c(OC)cc3c1[C@@H](C2)[N+](C)(C)CC3 | 15.7% | 

SMILES | activity (max response) | Potency
CCOC(=O)c1ccnc(CNCC(=O)N(CC)CCN(C)C)c1 | -23.8% | 
CCNC1(C(N)=O)CCN(c2ncnc3c2nc(-c2ccccc2Cl)n3-c2ccc(Cl)cc2)CC1 | -4.01% | 
CCC(=O)O[C@]1(C(=O)CCl)[C@@H](C)C[C@H]2[C@@H]3CCC4=CC(=O)C=C[C@]4(C)[C@@]3(F)[C@@H](O)C[C@@]21C | -11.2% and -16.8% | 
CC(=O)OC[C@H]1O[C@@](COC(C)=O)(O[C@H]2O[C@H](COC(C)=O)[C@@H](OC(C)=O)[C@H](OC(C)=O)[C@H]2OC(C)=O)[C@@H](OC(C)=O)[C@@H]1OC(C)=O | 1.89% | 
O=C(O)CCCc1ccccc1 | 16.4% | 
CNS(=O)(=O)c1ccc2c(c1)/C(=C/c1[nH]c3c(c1CCCN1CCN(C)CC1)CCCC3)C(=O)N2 |  | 28.2 µM (active)
O=C(O)[C@@H]1[C@H]2C[C@H]3c4[nH]c5ccccc5c4CCN3C[C@@H]2CC[C@@H]1O | 3.73% | 
NC(=O)/C(=C/n1cnc(-c2cc(C(F)(F)F)cc(C(F)(F)F)c2)n1)c1cncnc1 |  | 3.98 µM (active)
C#C[C@]1(O)CC[C@H]2[C@@H]3CCC4=Cc5oncc5C[C@]4(C)[C@H]3CC[C@@]21C | 0.351% | 
CC1=C(C(=O)O)N2C(=O)[C@@H](NC(=O)[C@H](N)c3ccccc3)[C@H]2SC1 | 10% | 
C=CC(=O)N1CC/C(=C\c2ccc(F)c([N+](=O)[O-])c2)C(=O)/C(=C/c2ccc(F)c([N+](=O)[O-])c2)C1 |  | 0.794 µM (active)
O=C(O)c1ccccc1NCCc1ccccc1 | 9.86% | 
CCc1cc(/C(C)=N/OCc2ccc(C3CCCCC3)c(C(F)(F)F)c2)ccc1CN1CC(C(=O)O)C1 | -17.6% | 
NNc1nnc(NN)c2ccccc12 | -8.18% | 
C=C1c2cccc(O)c2C(O)=C2C(=O)[C@]3(O)C(O)=C(C(N)=O)C(=O)[C@@H](N(C)C)[C@@H]3[C@@H](O)[C@H]12 | 3.29% | 
CC(C)NCCCC1(C(N)=O)c2ccccc2-c2ccccc21 | 9.8% | 
CC[C@@]1(O)C(=O)OCc2c1cc1n(c2=O)Cc2c-1nc1ccccc1c2CCNC(C)C |  | 0.0823 µM (active)
C[C@H]1C[C@H]2[C@@H]3CCC4=CC(=O)C=C[C@]4(C)[C@@]3(Cl)[C@@H](O)C[C@]2(C)[C@@]1(O)C(=O)CO | -3.23% | 
CC(C)n1nc(-c2cc3cc(O)ccc3[nH]2)c2c(N)ncnc21 |  | 5.8 µM (active) and 14.1 µM (active)
O=C(Nc1cc(Oc2cc(F)c(NC(=O)C3(C(=O)Nc4ccc(F)cc4)CC3)cc2F)ccn1)C1CC1 | -9.83% | 
